Values joined by “and” are separate entries in the source; they are usually repeats but may differ in a detail not shown here. Identical values can stand only once. This is part of a sample that, as a whole, favours compounds with a hit. Of some 79,000 tested, about 15% had one in any assay. A number with no mark means an inactive call. Active and inactive are the calls of the source. Cut-off read from the data, not from the text of the source: active = growth inhibition above about 70%; inactive = the rest.

Assay [1] can be described thus: NCI Yeast Anticancer Drug Screen. Data for the mec2-1 strain (AID 157). As to conditions: S. cerevisiae mec2-1 strain, hits give high values. In a few lines:
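Cells of the genetically defined mec2-1 yeast strain are incubated with test compound. Inhibition of growth is calculated against vehicle-treated controls.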

A short description of assay [2]: NCI Yeast Anticancer Drug Screen. Data for the sgs1 mgt1 strain (AID 161).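 Note: 0% = growth of cultures given vehicle only.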 The conditions noted are these: S. cerevisiae sgs1 mgt1 strain, hits give high values. The gist of the method: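 Genetically altered yeast, compound exposure, growth inhibition relative to vehicle.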
Assay [3] can be described thus: NCI Yeast Anticancer Drug Screen. Data for the cln2 rad14 strain (AID 165).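 Note: 0% = growth equal to vehicle treated cultures.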 As to conditions: S. cerevisiae cln2 rad14 strain, hits give high values. In a few lines:
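The screen exposed genetically defined yeast (cln2 rad14) to test compounds and scored growth inhibition relative to vehicle-treated controls.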

The nature of assay [4]: NCI Yeast Anticancer Drug Screen. Data for the bub3 strain (AID 167). The conditions noted are these: S. cerevisiae bub3 mutant strain, hits give high values. In a few lines: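 In this screen, a yeast mutant lacking normal mitotic checkpoint function is challenged with compound. Relative growth versus vehicle gives the inhibition value.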
The nature of assay [5]: NCI Yeast Anticancer Drug Screen. Data for the mlh1 rad18 strain (AID 175). The conditions noted are these: S. cerevisiae mlh1 rad18 strain growth inhibition, hits give high values. In a few lines:
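Compound-treated yeast growth, normalised to vehicle controls. Strain bears defined DNA repair mutations.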

Assay [6] in a line: NCI Yeast Anticancer Drug Screen. Data for the rad50 strain (AID 155).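 Note: 0% = growth of vehicle-only cultures of the same strain.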 As to conditions: S. cerevisiae rad50 strain growth inhibition, hits give high values. In a few lines: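 DNA repair mutant yeast, compound exposure, growth read-out; inhibition is taken relative to vehicle.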
[7] abbreviates: at 5.0 µM (retest, dose inferred, filed as 0.5).
Setting [8] is: at 50.0 µM (retest, dose inferred, filed as 5.0).

Take `CN(C)c1ccc(/C=C\c2c3ccccc3cc[n+]2[O-])cc1`: the growth inhibition in assay [1] (setting [7]) was -5%; in assay [1] (setting [8]), 0%; in assay [1] (at 50.0 µM) it was 3%; in assay [2] (setting [7]), 0%; in assay [2] (setting [8]), -12%; in assay [2] (at 50.0 µM) it was 17.9%. The growth inhibition in assay [3] (setting [7]) is -5%; in assay [3] (setting [8]) it was -5%; in assay [3] (at 50.0 µM), -10.2%; in assay [4] (setting [7]), -6%; in assay [4] (setting [8]), -11%; in assay [4] (at 50.0 µM), 21%. In addition, the growth inhibition is -10% in assay [5] (setting [7]), 8% in assay [5] (setting [8]) and 14.8% in assay [5] (at 50.0 µM).

For `CCOC(=O)c1c(-c2ccccc2)csc1NC(=O)CBr`, the growth inhibition in assay [1] (setting [7]) is 11%; in assay [1] (setting [8]) it was 99% (active); in assay [1] (at 50.0 µM), 98.3% (active); in assay [2] (setting [7]) it was 30%; in assay [2] (setting [8]), 99% (active); in assay [2] (at 50.0 µM), 52.5%. Further, the growth inhibition in assay [3] (setting [7]) was 3%; in assay [3] (setting [8]), 98% (active); in assay [3] (at 50.0 µM), 91.8% (active); in assay [4] (setting [7]) it was 7%; in assay [4] (setting [8]) it was 97% (active); in assay [4] (at 50.0 µM) it was 94.2% (active). For the same compound, the values for the growth inhibition in assay [5] (setting [7]), in assay [5] (setting [8]) and in assay [5] (at 50.0 µM) were 49%, 98% (active) and 99.2% (active), respectively.

Regarding `Cc1c2c(c(O)c3c(O)cccc13)C(=O)C1(O)C(=O)C(C(N)=O)C(O)C(N(C)C)C1C2` (configuration not stated), the growth inhibition in assay [1] (setting [7]) was 82% (active); in assay [1] (setting [8]), 100% (active); in assay [1] (at 50.0 µM) it was 99.2% (active); in assay [2] (setting [7]), -90%; in assay [2] (setting [8]), 100% (active); in assay [2] (at 50.0 µM), 58%. Moreover, the growth inhibition is 66% in assay [3] (setting [7]); 99% (active) in assay [3] (setting [8]); 98.7% (active) in assay [3] (at 50.0 µM); 61% in assay [4] (setting [7]); 99% (active) in assay [4] (setting [8]); 98.6% (active) in assay [4] (at 50.0 µM). The growth inhibition in assay [5] (setting [7]) is 70% (active); in assay [5] (setting [8]), 99% (active); in assay [5] (at 50.0 µM), 99.1% (active).

`Nc1ncnc2c1ncn2C1OC(CO)C(O)C1O` (configuration not stated): the growth inhibition in assay [6] (at 50.0 µM) was -12.3% and 53.1% and 0.85%; in assay [1] (at 50.0 µM), -10.9% and 11.8% and -9.1%; in assay [2] (at 50.0 µM), -1.8% and 43.4% and 5.55%; in assay [3] (at 50.0 µM), 14.6% and -0.75% and -5.05%; in assay [4] (at 50.0 µM) it was 4.6% and 18.7% and 26.4%; in assay [5] (at 50.0 µM) it was -23.1% and 27.6% and 19.4%.

With `CCCCCCCC/C=C\CCCCCCCCN1CCOCC1`, the growth inhibition in assay [6] (setting [7]) is -2%; in assay [6] (setting [8]) it was -2%; in assay [6] (at 50.0 µM) it was 99.2% (active); in assay [2] (setting [7]), -4%; in assay [2] (setting [8]), 5%; in assay [2] (at 50.0 µM) it was 99.2% (active). Besides, the growth inhibition is 11% in assay [3] (setting [7]); 3% in assay [3] (setting [8]); 97.5% (active) in assay [3] (at 50.0 µM); 15% in assay [4] (setting [7]); 19% in assay [4] (setting [8]); 99.1% (active) in assay [4] (at 50.0 µM). Besides, the results for the growth inhibition in assay [5] (setting [7]), in assay [5] (setting [8]) and in assay [5] (at 50.0 µM) were -3%, 1% and 99.2% (active), respectively.

Take `Cc1[nH]c2ccccc2c1/C=C1\C(=O)C2CCC1C2` (configuration not stated): the growth inhibition in assay [6] (setting [7]) is -7%; in assay [6] (setting [8]) it was 75% (active); in assay [6] (at 50.0 µM), 95.4% (active); in assay [1] (setting [7]) it was -4%; in assay [1] (setting [8]), 73% (active); in assay [1] (at 50.0 µM), 34.6%. The growth inhibition in assay [3] (setting [7]) is -4%; in assay [3] (setting [8]) it was 38%; in assay [3] (at 50.0 µM), 45.4%; in assay [4] (setting [7]), -16%; in assay [4] (setting [8]), 80% (active); in assay [4] (at 50.0 µM) it was 39%. The growth inhibition in assay [5] (setting [7]) was -14%; in assay [5] (setting [8]) it was 80% (active); in assay [5] (at 50.0 µM), 86.9% (active).

As for `NC(=S)N/N=C\c1nccc2c(C(F)(F)C(F)(F)C(F)(F)F)cccc12`, the growth inhibition in assay [1] (setting [7]) is 39%; in assay [1] (setting [8]), 69%; in assay [1] (at 50.0 µM), 74.5% (active); in assay [2] (setting [7]), 39%; in assay [2] (setting [8]), 69%; in assay [2] (at 50.0 µM), 74% (active). Further, the growth inhibition was 10% in assay [3] (setting [7]); 62% in assay [3] (setting [8]); 69.6% in assay [3] (at 50.0 µM); 11% in assay [4] (setting [7]); 81% (active) in assay [4] (setting [8]); 75.6% (active) in assay [4] (at 50.0 µM). Also, the values for the growth inhibition in assay [5] (setting [7]), in assay [5] (setting [8]) and in assay [5] (at 50.0 µM) were 24%, 69% and 73.3% (active), respectively.

For the compound `CCCCCCCCCCCCCCCCCCn1[se]c2ccccc2c1=O`, the growth inhibition in assay [1] (setting [7]) is 16%; in assay [1] (setting [8]), 16%; in assay [1] (at 50.0 µM) it was 45.4%; in assay [2] (setting [7]) it was 17%; in assay [2] (setting [8]), 17%; in assay [2] (at 50.0 µM) it was 83.8% (active). The growth inhibition in assay [3] (setting [7]) was 15%; in assay [3] (setting [8]) it was 15%; in assay [3] (at 50.0 µM), 59.1%; in assay [4] (setting [7]), 0%; in assay [4] (setting [8]) it was 0%; in assay [4] (at 50.0 µM) it was 76.5% (active). The results for the growth inhibition in assay [5] (setting [7]), in assay [5] (setting [8]) and in assay [5] (at 50.0 µM) were -1%, -1% and 33.5%, respectively.

As to `CCOC(=O)C1SC(=Nc2ccc(Cl)cc2)N=C1C` (configuration not stated), the growth inhibition is 14% in assay [6] (setting [7]); 56% in assay [6] (setting [8]); 88.8% (active) in assay [6] (at 50.0 µM); 26% in assay [2] (setting [7]); 71% (active) in assay [2] (setting [8]); 89.8% (active) in assay [2] (at 50.0 µM). For the same compound, the growth inhibition in assay [3] (setting [7]) was 11%; in assay [3] (setting [8]) it was 66%; in assay [3] (at 50.0 µM), 90% (active); in assay [4] (setting [7]), 19%; in assay [4] (setting [8]), 69%; in assay [4] (at 50.0 µM), 88.8% (active). The growth inhibition is 34% in assay [5] (setting [7]), 66% in assay [5] (setting [8]) and 89.6% (active) in assay [5] (at 50.0 µM).

For the compound `COc1cc(/C=C/C(C)=O)ccc1O`, the growth inhibition is 18.1% and 35.2% and 5.45% in assay [6] (at 50.0 µM); -10.4% and 9.95% and -15.9% in assay [1] (at 50.0 µM); -6.5% and 21.9% and -16.1% in assay [2] (at 50.0 µM); -17.4% and -22.3% and -1.45% in assay [3] (at 50.0 µM); 1.7% and 3.35% and 4.4% in assay [4] (at 50.0 µM); -4.85% and 23.2% and -20.9% in assay [5] (at 50.0 µM).

For the origin of these results see PubChem BioAssay (NCI).
